# Bioassay records (PubChem)
# Tg IFNy HTS – inhibitors of Toxoplasma gondii growth with IFN-gamma; Toxoplasma gondii growth in IFN-gamma-treated host cells; active compounds read low; activity change, negative = inhibition, % (test concentration not listed); 3.8% of 69,000 active; in the data active = activity change below about -70%, passing the limit was not always enough;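 also: host cells are HeLa cells infected with Toxoplasma gondii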
# An asterisk follows results filed as active; i = inactive; ! = not confirmed by another sample. The sample as a whole holds a higher share of hits than the screen did.
SMILES,Tg IFNy HTS
COc1cc(/C=C/c2ccc(OC)cc2OC)cc(OC)c1,-76.5*!
Cc1nn(C)c(C)c1-c1ccnc(NCCN2CCN(C(C)C)CC2)n1,-2.0
Cc1nn(C)c(C)c1-c1ccnc(N2CCC(c3ccccc3Cl)C2)n1 (stereo unspecified),35.4
COc1ccc(OCC(=O)Nc2cccc(-c3nnc4c5ccccc5c(C)nn34)c2)cc1,-76.4*
c1ccc(-c2ccc3c(n2)CCc2ccccc2-3)cc1,225.5
CCCc1nncn1-c1cccc(C(F)(F)F)c1,1.9
CCOc1ncccc1-c1cncnc1,-2.6
Cc1cc(NC(=O)CN2CCN(S(=O)(=O)N3CCCC3)CC2)no1,-3.7
CC(=O)[C@@]1(O)CCC2C3CCC4=CC(=O)CC[C@]4(C)C3CC[C@@]21C (stereo partly specified),-11.2
CCN(CCc1nc2ccc(C)cc2[nH]1)C(=O)COC,-33.8
Cc1cc(C)c2cc(C#N)c(NCCCn3ccnc3)nc2c1,-100.7*
Cc1cc(C(=O)N2CCC(c3cc4nc5c(c(=O)n4[nH]3)CCCC5)CC2)on1,5.9
Cc1ccc(NC(=O)Nc2ccc(OCc3ccccc3)cc2)cc1NS(C)(=O)=O,-46.2
O=C(/C=C/c1ccccc1)NC(=O)c1ccccc1O,-66.3
OCC1OC(n2cnc3c(NC4CCCC4)ncnc32)C(O)C1O (stereo unspecified),9.0
CCN(CC)CC(=O)Nc1ccc(-c2ccc(NC(=O)CN(CC)CC)cc2)cc1,-59.1
COc1cccc(-c2cc(C(=O)Nc3nc(-c4ccccn4)cs3)on2)c1,14.2
Cc1nc(CNC(=O)c2ccc(-c3ccccc3)[nH]2)cs1,169.3
Cc1nc(NCCNC(=O)c2ccncc2)cc(C(C)C)n1,-46.4
COc1ccc(-c2nc(C)c(CCNS(=O)(=O)c3ccc(F)cc3)s2)cc1,i
Cc1cc2occ(CC(=O)NCc3nc(-c4ccccc4)no3)c2cc1C,-15.5
O=C(CC(c1cccc(O)c1)c1ccccc1Cl)NCc1ccncc1 (stereo unspecified),16.0
OCCOCc1ncn2c1CN(Cc1nccs1)CCC2,-1.0
CC(C)[C@H](C(=O)Nc1ccc(C(=O)NO)cc1)c1ccccc1,-82.8*
COc1ccccc1C1(O)CCN(CCCn2c3ccccc3c3ccccc32)CC1,-76.9*!
SMILES,Tg IFNy HTS
Cc1ccccc1NC(=O)c1nnn(Cc2nc(-c3ccccc3)oc2C)c1C,28.7
Cc1ccc(NC(=O)N2CCC3(CC2)Nc2cc(C)ccc2-n2cccc23)cc1,i
CN(C)c1ccc(NC(=O)CC2Nc3ccccc3NC2=O)cc1 (stereo unspecified),21.4
CC(Cc1cn(CCCN2CCCC2=O)nn1)c1ccccc1 (stereo unspecified),15.8
Cc1cc(-c2cnc(N3CCOCC3)nc2C2CCN(CC3CCC=CO3)CC2)on1 (stereo unspecified),38.3
Cn1ccc(C2c3cc4c(cc3CCN2S(=O)(=O)c2ccccc2F)OCO4)n1 (stereo unspecified),50.0
CCc1nnc(CNC(=O)C2CC(=O)N(CC(C)C)C2)s1 (stereo unspecified),-57.3
CCCNc1ncc(CN2CCCC2c2nc(-c3ccccc3)no2)cn1 (stereo unspecified),3.6
Cc1cccc(-c2nc(Cn3nnc(C(=O)NCc4ccc(F)c(Cl)c4)c3C)c(C)o2)c1,-93.3*
COc1ccc(-c2ccc(Nc3ccc(C(=O)N4CCCCCC4)cc3)nn2)cc1,-83.6*
COc1ccc(NC(=O)Cn2nnc3sc4c(c3c2=O)CCC(C(C)(C)C)C4)cc1 (stereo unspecified),1.5
Cc1ccc(CNC(=O)Cn2ncc3c(N4CCCCCC4)ncnc32)cc1,-43.9
O=S(=O)(c1ccc(Cl)s1)N1CCC2(CC1)NCCN=C2NCc1ccc2c(c1)OCO2,-0.4
CCn1nc(C(C)C)cc1C(=O)N1CCC(O)(CN(C)C)C1 (stereo unspecified),-46.1
CO[C@@H]1CN(C)C(=O)c2cc(NC(=O)c3ccc(Oc4ccccc4)cc3)ccc2OC[C@H](C)NC[C@H]1C,-121.8*
COc1ncccc1CN1CCN(c2ccc(C(N)=O)cn2)CC1,-1.0
NC(=O)CN1CCCC(c2nccnc2Oc2ccccc2)C1 (stereo unspecified),-0.9
Oc1c(Cl)cc(Cl)c2cccnc12,-82.9*
CCn1cncc1CNc1ncnc2c1CCN(C(=O)C1CC1)C2,1.7
CCS(=O)(=O)N1CCC2(CC1)CNCc1ccccc12,-41.8
CCN(CC)Cc1cccc(C(=O)Nc2ccccc2CO)c1,4.2
Cc1noc(C)c1CN1Cc2ncn(CC(C)C)c2C(C(=O)O)C1 (stereo unspecified),-1.9
Cc1ccc(C(C)NC(=O)Cn2ncc3c(N4CCCCCC4)ncnc32)cc1 (stereo unspecified),105.0
CC(Cn1cnc2c3cc(F)ccc3n(CC(=O)NC3CCCC3)c2c1=O)c1ccccc1 (stereo unspecified),-101.6*
CCCn1nc(C)c(CNC(=O)C(C)n2cnc3ccccc32)c1C (stereo unspecified),-2.1
SMILES,Tg IFNy HTS
O=C(c1cccc(F)c1)N1CCc2c([nH]c3ccccc23)C1c1ccc(F)cc1 (stereo unspecified),141.0
C=CCn1c2c(ccc1=O)CC(NC(=O)c1ccnnc1)CC2 (stereo unspecified),-6.8
c1ccc2c(c1)CCC(N1CCN(Cc3cc4n(n3)CCNC4)CC1)C2 (stereo unspecified),11.5
CCN1C[C@@H](COC)[C@@]2(CCN(C(=O)c3ccc4ccccc4c3)C2)C1,-4.1
CC(C)c1nnsc1CNC(=O)c1ccc(C#CC(C)(C)O)o1,108.0
Cc1oc(C2CCN(S(=O)(=O)c3ccc(F)c(Cl)c3)CC2)nc1C(=O)N(C)C,38.5
CS(=O)(=O)N1CCC(NCCc2cnn(-c3ccccc3)c2)CC1,5.3
Cc1ccc(-c2nc3c(s2)CN(S(=O)(=O)c2ccccc2Cl)CC3)cc1,-56.3
COC(=O)C1=C(C)NC(C)=C(C(=O)OC/C=C/c2ccccc2)C1c1cccc([N+](=O)[O-])c1 (stereo unspecified),-2.3
Cc1ncc2c(c1C(=O)O)CCN(Cc1ccc3c(c1)OCO3)C2,7.8
CCOC1COC2(CCCN(C(=O)c3cnccn3)C2)C1 (stereo unspecified),5.7
O=C(c1ccn[nH]1)N1CCCC(CCc2cccc(C(F)(F)F)c2)C1 (stereo unspecified),-30.2
CN(C)CCN(Cc1cccs1)Cc1c(F)cccc1Cl,-65.3
COCCC(=O)N1CCc2nc(N3CCOCC3)nc(NC(C)C)c2C1,30.5
Cc1noc(C)c1NC(=O)Nc1ccc2c(c1)C(=O)N([C@H](C)CO)C[C@H](C)[C@@H](CN(C)S(=O)(=O)c1cccs1)OCCCC[C@H](C)O2,185.4
CC(=O)Nc1sc2c(c1C#N)CCc1ccccc1-2,-89.7*
COCCN1CCN(c2c3c(nc4cc(-c5nccn5C)nn24)CCCC3)CC1,1.2
CCCn1ncc(C(=O)N2CCC(c3ccccc3C(=O)O)C2)c1C (stereo unspecified),9.0
Cc1ccc(C2(O)CCN(C(=O)Cc3c(C)n[nH]c3C)CC2)nc1,-7.5
CCN1C[C@@H]2C3(CCN(C(=O)NCc4ccc(OC)cc4)CC3)CC[C@@]2(C(=O)N(C)C)C1,-42.0
CCC(C(=O)N1CCN(c2ccccn2)CC1)n1c2ccccc2c2cnn(C)c(=O)c21 (stereo unspecified),-73.2*
Cc1cccnc1CN1CCN(C(=O)C(=O)c2cccs2)CC1,-43.5
CCSc1ncc(CN(C)Cc2n[nH]c3c2CCCC3)cn1,-54.3
CC/C(=C(/CC)c1ccc(O)cc1)c1ccc(O)cc1,-51.2
COc1ccc(-c2cc(-c3ccccc3)c(-c3ccccc3)o2)cc1,-16.1
